Assay results: PubChem BioAssay (Tox21)
Values joined by “and” are separate entries in the source; they are usually repeats but may differ in a detail not shown here. Equal entries are not always repeated. Records with an inconclusive call do not appear. More than one record can exist for a structure, and the calls need not agree. Active and inactive are the calls of the source. Unless noted, the call rests on the fitted dose curve.

Key:
[1] = Nuclear factor erythroid 2-related factor 2/antioxidant responsive element (Nrf2/ARE) small molecule agonists: qHTS cell viability counter screen in human keratinocytes (AID 1919968; active means well fitted curve in the direction sought with a large enough effect in the repeat runs; an effect the other way counts as inactive or inconclusive; further: nearly all actives have a fitted effect of over 55% in size; further: potency means the concentration at half of the fitted maximal effect)
Procedure, shortened: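 CellTiter-Fluor fluorescence, read 1 h after reagent, gave viability in the same wells as the ARE-luciferase assay. KeratinoSens cells (1,500/well) had 23 h compound exposure at 37 C/5% CO2 following 5 h plating.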

[2] = molecular target: Gonadotropin-releasing hormone receptor (Homo sapiens) (UniProt P30968); assay: Human gonadotropin-releasing hormone receptor (GnRHR) small molecule agonists, calcium flux assay in GnRHR-HEK293 cells (AID 1920063); further: nearly all actives have a fitted effect of over 35% in size; further: potency means the concentration at half of the fitted maximal effect
Gonadotropin-releasing hormone receptor (Homo sapiens), sequence (P30968 whole entry, looked up): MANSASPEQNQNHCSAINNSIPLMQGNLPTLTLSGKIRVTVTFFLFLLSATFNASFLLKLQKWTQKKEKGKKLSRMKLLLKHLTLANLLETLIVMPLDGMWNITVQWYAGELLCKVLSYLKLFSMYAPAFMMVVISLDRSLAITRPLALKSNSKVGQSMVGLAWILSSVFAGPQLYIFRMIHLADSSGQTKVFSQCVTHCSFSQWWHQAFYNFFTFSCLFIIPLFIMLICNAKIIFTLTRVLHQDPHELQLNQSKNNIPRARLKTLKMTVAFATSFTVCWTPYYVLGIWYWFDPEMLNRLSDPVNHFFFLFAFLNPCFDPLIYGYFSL
Procedure, shortened: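 Agonist mode: compounds at 15 concentrations, in triplicate, went onto calcium dye-loaded GnRHR-HEK293 cells. Intracellular calcium was then followed as 480/540 nm fluorescence at 1 s intervals over 3 min.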

[3] = G protein-coupled receptor (GPCR) small molecule agonists, calcium flux assay: HEK293 wild type cell line counter screen (AID 1920065)
Procedure, shortened: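 Calcium flux counter screen: compound added in agonist mode at 15 concentrations in triplicate to dye-loaded parental HEK293 cells. Fluorescence (480/540) read kinetically for 3 min; ATP served as positive control.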

[4] = p53 small molecule agonists, cell-based qHTS assay (AID 1963582; active means well fitted activation curve with a large enough effect in the signal ratio in the repeat runs, not every such curve was filed as active; the % refers to the signal ratio)
Procedure, shortened: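 Read-out is beta-lactamase FRET fluorescence after 2 h at room temperature with LiveBLAzer B/G substrate. p53 response element-bla cells were treated 16 h at 37 C with compounds in DMSO, added 5 h after seeding.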

[5] = cAMP Responsive Elements (CRE) small molecule agonists, cell-based qHTS assay (AID 1963590)
Procedure, shortened: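 Agonist mode: compound added to CRE-bla HEK 293T cells (2,000/well, 18 h after plating) for 3 h at 37 C/5% CO2. Reporter activity detected via FRET beta-lactamase substrate, 2 h room-temperature loading.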

[6] = cAMP Responsive Elements (CRE) small molecule antagonists, cell-based qHTS assay (AID 1963591; active means well fitted inhibition curve with a large enough effect in the signal ratio in the repeat runs, not every such curve was filed as active; the % refers to the signal ratio)
Procedure, shortened: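 Antagonist mode: compounds are added alongside the adenylyl cyclase activator NKH477 (0.25 uM final) to CRE-bla HEK293T cells for 3 h. LiveBLAzer FRET substrate, 2 h at room temperature, reports bla expression.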

[7] = molecular target: Beta-2 adrenergic receptor (Homo sapiens) (UniProt P07550); assay: Adrenergic beta2 receptor (ADRB2) small molecule antagonists, cell-based qHTS assay (AID 1963592); further: nearly all actives have a fitted effect of over 50% in size; further: potency means the concentration at half of the fitted maximal effect
Beta-2 adrenergic receptor (Homo sapiens), sequence (P07550 whole entry, looked up): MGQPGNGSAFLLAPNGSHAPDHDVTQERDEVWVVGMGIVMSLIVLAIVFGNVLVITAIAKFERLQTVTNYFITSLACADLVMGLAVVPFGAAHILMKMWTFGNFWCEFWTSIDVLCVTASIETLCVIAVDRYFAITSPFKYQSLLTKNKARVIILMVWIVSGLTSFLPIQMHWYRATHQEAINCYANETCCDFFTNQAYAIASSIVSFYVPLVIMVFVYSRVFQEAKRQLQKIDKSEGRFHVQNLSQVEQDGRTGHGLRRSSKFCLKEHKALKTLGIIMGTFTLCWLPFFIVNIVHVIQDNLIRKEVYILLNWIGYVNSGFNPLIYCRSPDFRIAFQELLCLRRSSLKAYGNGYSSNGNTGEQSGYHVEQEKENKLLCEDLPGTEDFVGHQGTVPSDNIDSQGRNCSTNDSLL
Procedure, shortened: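 Assay format: CHO-ADRB2 cells, 18-20hr seeding at 37C/5% CO2, then compound plus 1nM isoproterenol agonist mix for 0.5hr RT. Homogeneous time-resolved fluorescence cAMP detection after 1hr, expressed as 665/615 nm ratio.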

[8] = molecular target: D(2) dopamine receptor (Homo sapiens) (UniProt P14416); assay: Dopamine D2 receptor (DRD2) small molecule agonists, cell-based qHTS assay (AID 1963594); further: nearly all actives have a fitted effect of over 35% in size
D(2) dopamine receptor (Homo sapiens), sequence (P14416 whole entry, looked up): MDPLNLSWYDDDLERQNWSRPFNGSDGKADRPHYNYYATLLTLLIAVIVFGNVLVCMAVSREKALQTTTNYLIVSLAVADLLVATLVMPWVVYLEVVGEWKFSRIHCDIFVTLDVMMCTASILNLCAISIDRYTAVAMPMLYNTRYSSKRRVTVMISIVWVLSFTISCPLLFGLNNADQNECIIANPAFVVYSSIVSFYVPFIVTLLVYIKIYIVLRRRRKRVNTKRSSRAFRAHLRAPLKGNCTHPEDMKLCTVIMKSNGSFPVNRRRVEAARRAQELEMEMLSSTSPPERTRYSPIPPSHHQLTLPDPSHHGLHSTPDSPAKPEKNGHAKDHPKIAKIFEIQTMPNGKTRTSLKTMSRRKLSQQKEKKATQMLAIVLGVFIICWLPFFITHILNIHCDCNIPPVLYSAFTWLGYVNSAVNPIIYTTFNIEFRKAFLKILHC
Procedure, shortened: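 HEK293 cells stably expressing DRD2 were cultured 24 h at 37 C, then given Ro20-1724 (0.1 mM final) and compounds for 10 min at room temperature. NKH477 (200nM) was then added for 30 min. cAMP was read by HTRF.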

[9] = molecular target: KiSS-1 receptor (Homo sapiens) (UniProt Q969F8); assay: Human kisspeptin (KISS1R) small molecule agonists, calcium flux assay in KISS1R-HEK293 cells (AID 1920064; active means well fitted curve in the direction sought with a large enough effect in the repeat runs; an effect the other way counts as inactive or inconclusive)
KiSS-1 receptor (Homo sapiens), sequence (Q969F8 whole entry, looked up): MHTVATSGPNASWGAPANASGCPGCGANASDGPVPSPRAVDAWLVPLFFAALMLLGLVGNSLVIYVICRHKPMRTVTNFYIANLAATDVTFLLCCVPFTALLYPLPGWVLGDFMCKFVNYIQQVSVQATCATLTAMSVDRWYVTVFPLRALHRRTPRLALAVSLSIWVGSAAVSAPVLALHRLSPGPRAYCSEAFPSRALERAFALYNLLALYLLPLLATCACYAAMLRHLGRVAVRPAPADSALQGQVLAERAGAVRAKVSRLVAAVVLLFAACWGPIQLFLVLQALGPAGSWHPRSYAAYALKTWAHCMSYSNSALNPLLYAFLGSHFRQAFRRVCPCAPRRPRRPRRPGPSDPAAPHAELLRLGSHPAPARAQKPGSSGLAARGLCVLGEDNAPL
Procedure, shortened: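 Agonist mode: intracellular calcium rise tracked at 1 s intervals over 3 min (480/540 nm) immediately after compound addition to dye-loaded KISS1R-HEK293 stable cells. Each compound tested at 15 concentrations in triplicate.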

[10] = molecular target: D(2) dopamine receptor (Homo sapiens) (UniProt P14416); assay: Dopamine D2 receptor (DRD2) small molecule antagonists, cell-based qHTS assay (AID 1963595; active means well fitted inhibition curve with a large enough effect in the signal ratio in the repeat runs, with a control signal flat; the % refers to the signal ratio; further: potency means the concentration at half of the fitted maximal effect)
Procedure, shortened: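 HEK293 cells stably expressing DRD2 were preincubated with 0.1 mM Ro20-1724, then with compound for 10 min at room temperature. Cells were stimulated with 200 nM NKH477 plus 12 nM quinpirole for 30 min, and cAMP was read by HTRF.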

[11] = p53 small molecule agonists, cell-based qHTS assay with human liver microsomes: qHTS cell viability counter screen (AID 1963579); further: nearly all actives have a fitted effect of over 45% in size; further: potency means the concentration at half of the fitted maximal effect
Procedure, shortened: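 HLM-supplemented (0.5 mg/mL final) and NADPH-supplemented (0.5 mg/mL final) p53RE-bla cultures, 4,000 cells per well, were dosed with compounds in DMSO for 16 h at 37 C; luminescent ATP detection (CellTiter-Glo, 30 min, room temperature) quantified surviving cells.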

[12] = molecular target: Beta-2 adrenergic receptor (Homo sapiens) (UniProt P07550); assay: Adrenergic beta2 receptor (ADRB2) small molecule agonists, cell-based qHTS assay (AID 1963593);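 further: CHO cells stably overexpressing human ADRB2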
Procedure, shortened: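 CHO cells stably over-expressing ADRB2 were plated overnight at 37C, then dosed with compounds plus a stimulation mix containing 100uM IBMX and 25uM Ro-20-1724 for 0.5hr at room temperature. cAMP was measured by HTRF competition, 1hr.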

[13] = p53 small molecule agonists, cell-based qHTS assay with human liver microsomes (AID 1963577);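 further: p53 response element beta-lactamase reporter cells with liver microsomes plus NADPH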
Procedure, shortened: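 Reporter activation was measured by LiveBLAzer fluorescence intensity in p53RE-bla cells, which had been exposed to compounds for 16 h at 37 C alongside 0.5 mg/mL human liver microsomes and 0.5 mg/mL NADPH (final concentrations).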

[14] = p53 small molecule agonists, cell-based qHTS assay with rat liver microsomes (AID 1963578)
Procedure, shortened: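 Compound in DMSO added to p53RE-bla cells 5 h post-plating; rat microsomes/NADPH 0.5 mg/mL final; 16 h, 37 C; LiveBLAzer 2 h RT.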

[15] = p53 small molecule agonists, cell-based qHTS assay with rat liver microsomes: qHTS cell viability counter screen (AID 1963580); further: nearly all actives have a fitted effect of over 45% in size; further: potency means the concentration at half of the fitted maximal effect
Procedure, shortened: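 Counter screen for cytotoxicity under metabolic activation: rat liver microsomes and NADPH, 0.5 mg/mL final each, added with compounds to p53RE-bla HCT-116 cells; 16 h at 37 C, then ATP luminescence read.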

[16] = p53 small molecule agonists, cell-based qHTS assay: qHTS cell viability counter screen (AID 1963581); further: nearly all actives have a fitted effect of over 45% in size; further: potency means the concentration at half of the fitted maximal effect
Procedure, shortened: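 Counter screen read by CellTiter-Glo luminescence (ATP content, 30 min at room temperature), run in the same wells as the beta-lactamase reporter read. HCT-116 p53RE-bla cells saw compounds for 16 h at 37 C.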

[17] = molecular target: 5-hydroxytryptamine receptor 2A (Homo sapiens) (UniProt P28223); assay: 5-hydroxytryptamine receptor 2A (HTR2A) small molecule antagonists, cell-based qHTS assay (AID 1963586); further: nearly all actives have a fitted effect of over 45% in size
5-hydroxytryptamine receptor 2A (Homo sapiens), sequence (P28223 whole entry, looked up): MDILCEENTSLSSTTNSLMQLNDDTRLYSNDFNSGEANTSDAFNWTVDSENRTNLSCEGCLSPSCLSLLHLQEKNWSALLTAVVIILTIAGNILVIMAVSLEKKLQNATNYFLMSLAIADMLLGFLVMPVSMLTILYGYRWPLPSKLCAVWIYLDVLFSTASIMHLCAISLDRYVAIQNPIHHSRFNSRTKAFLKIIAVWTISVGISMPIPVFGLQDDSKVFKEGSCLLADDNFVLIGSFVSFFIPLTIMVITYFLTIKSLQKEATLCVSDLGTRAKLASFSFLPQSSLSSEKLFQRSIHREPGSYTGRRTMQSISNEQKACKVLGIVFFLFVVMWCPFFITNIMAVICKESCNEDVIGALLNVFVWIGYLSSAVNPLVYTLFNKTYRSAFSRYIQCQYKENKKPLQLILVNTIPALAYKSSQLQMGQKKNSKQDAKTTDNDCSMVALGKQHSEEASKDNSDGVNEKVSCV
Procedure, shortened: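 CHO cells stably expressing human HTR2A were plated for 18 h at 37 C, then loaded with calcium dye for 1 h. Compounds were preincubated 5 min at room temperature before DOI (4 nM solution) was added. Kinetic fluorescence was read for 3 min.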

[18] = molecular target: 5-hydroxytryptamine receptor 2A (Homo sapiens) (UniProt P28223); assay: 5-hydroxytryptamine receptor 2A (HTR2A) small molecule agonists, cell-based qHTS assay (AID 1963587); further: nearly all actives have a fitted effect of over 30% in size; further: potency means the concentration at half of the fitted maximal effect
Procedure, shortened: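 HTR2A-CHO cells, plated 18 h at 37 C/5% CO2, dye-loaded 1 h at 37 C; compounds in DMSO added by pin tool (agonist mode). Intracellular calcium flux read as kinetic fluorescence on FDSS over 2 min at 1 s intervals.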

[19] = molecular target: Muscarinic acetylcholine receptor M1 (Homo sapiens) (UniProt P11229); assay: Cholinergic receptor muscarinic 1 (CHRM1) small molecule antagonists, cell-based qHTS assay (AID 1963588); further: nearly all actives have a fitted effect of over 40% in size; further: potency means the concentration at half of the fitted maximal effect
Muscarinic acetylcholine receptor M1 (Homo sapiens), sequence (P11229 whole entry, looked up): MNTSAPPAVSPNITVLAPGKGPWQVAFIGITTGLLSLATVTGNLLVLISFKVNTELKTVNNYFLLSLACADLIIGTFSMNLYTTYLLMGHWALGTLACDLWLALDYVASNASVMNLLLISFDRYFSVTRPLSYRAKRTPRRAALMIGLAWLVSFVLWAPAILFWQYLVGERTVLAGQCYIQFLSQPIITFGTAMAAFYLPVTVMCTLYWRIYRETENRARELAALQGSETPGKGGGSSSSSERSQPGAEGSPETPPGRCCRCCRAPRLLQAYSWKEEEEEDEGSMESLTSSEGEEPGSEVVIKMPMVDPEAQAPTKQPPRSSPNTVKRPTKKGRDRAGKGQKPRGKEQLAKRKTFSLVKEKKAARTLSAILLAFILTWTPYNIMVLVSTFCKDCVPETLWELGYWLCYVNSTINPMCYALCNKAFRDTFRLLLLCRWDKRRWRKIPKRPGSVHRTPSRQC
Procedure, shortened: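 Compounds were tested at 15 concentrations in three independent runs. Dye-loaded CHRM1-CHO cells were exposed 5 min at room temperature before stimulation by acetylcholine added at 50nM. Intracellular calcium was read kinetically on FDSS for 3 min.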

[20] = molecular target: Muscarinic acetylcholine receptor M1 (Homo sapiens) (UniProt P11229); assay: Cholinergic receptor muscarinic 1 (CHRM1) small molecule agonists, cell-based qHTS assay (AID 1963589); further: nearly all actives have a fitted effect of over 35% in size; further: potency means the concentration at half of the fitted maximal effect
Procedure, shortened: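 Agonist-mode calcium-flux screen: compounds at 15 concentrations, three independent runs, were pin-transferred onto dye-loaded human CHRM1-CHO cells. Fluorescence was then recorded kinetically every second over minutes.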

Measured: Potency

CN1C(=O)CN=C(c2ccccc2)c2cc(Cl)ccc21
inactive: [1] | [2] | [3] | [4] | [5] | [6] | [7] | [8]

O=C(O)c1ccccc1O
inactive: [1] | [2] | [9] | [3] | [5] | [6] | [7] | [8] | [10]

C=C(C)[C@H]1Cc2c(ccc3c2O[C@@H]2COc4cc(OC)c(OC)cc4[C@@H]2C3=O)O1
inactive: [2] | [9] | [3] | [11] | [6] | [12] | [8] | [10]
inactive and 29.8 nM (active): [1]

c1ccc(-c2ccccc2)cc1
not listed: [3]
inactive: all other assays above

CC(C)OC(=O)Nc1cccc(Cl)c1
not listed: [6] | [9]
inactive: all other assays above

Cc1cc(N=Nc2ccccc2C)ccc1N
54.5 µM (active) and inactive: [1]
not listed: [3] | [5] | [6] | [12] | [13]
inactive: all other assays above

c1ccc(CN2CCNCC2)cc1
not listed: [9] | [11] | [12] | [20]
inactive: all other assays above

OCC(O)CO
inactive: [1] | [13] | [14] | [11] | [15] | [16]

CC(C)c1ccc(CO)cc1
not listed: [9] | [11] | [12] | [14] | [18]
inactive: all other assays above

O=S(=O)(O)O
not listed: [4] | [5] | [11] | [13] | [14]
inactive: all other assays above

CCOP(=O)(O)OCC (tested in a mixture with another compound)
inactive and 24.1 µM (active): [1]
inactive and 28.6 µM (active): [16]
inactive and 36.1 µM (active): [11]
inactive and 1.48 µM (active): [19]
not listed: [4] | [9] | [13] | [14] | [15] | [18]
inactive: all other assays above

O=[N+]([O-])O
not listed: [4] | [7] | [13] | [14] | [19]
inactive: all other assays above

C[N+](C)(C)CC(=O)O
not listed: [4] | [5] | [13] | [14]
inactive: all other assays above

Sc1ccccc1Cl
not listed: [7] | [9]
inactive: all other assays above

Oc1ccc(Cl)cc1Cc1ccccc1
active: [1] 43.3 µM and 31 µM
45.7 µM (active) and inactive: [15]
61.9 µM (active) and inactive: [7]
44.2 µM (active) and inactive: [18]
inactive and 41.3 µM (active): [11]
not listed: [2] | [4] | [19]
inactive: all other assays above

[Cl-].[Cl-].[Hg+2]
active: [1] 7.66 µM and 3.06 µM | [2] 38.7 µM and 38.9 µM | [11] 5.74 µM and 10.2 µM | [15] 16.2 µM and 4.08 µM | [18] 54.9 µM | [20] 54.9 µM | [10] 1.92 µM
inactive: [3] | [17] | [19]
